Experiment in all cases: HT-SELEX; high values mean tight binding
Common to all, as to settings: protein: recombinant; vector His6-GST; dsDNA, one strand shown

One experiment addresses T1, SALL4 ZFC4 WT (HT-SELEX) (Mus musculus, UniProt Q8BX22 870-940).
T1 sequence: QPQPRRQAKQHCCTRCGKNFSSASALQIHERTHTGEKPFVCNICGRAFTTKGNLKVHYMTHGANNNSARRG
In a few lines:
(§1)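 Recombinant mouse SALL4 zinc finger cluster 4 (residues 870–940, 1 µg), purified, was mixed with library DNA (1.5 µg in the first cycle, 200 ng thereafter) in 100 µl of buffer containing 10 mM Tris–HCl pH 7.5, 50 mM NaCl, poly(dI-dC) and DTT, and left for 10 min at room temperature. Complexes were captured on Ni2+ beads, washed, amplified by PCR and reselected for up to 6 cycles in triplicate, after which MiSeq sequencing and a 6-mer scan followed. Binding signal is the read fraction of each canonical k-mer, given as fold change relative to the starting random library.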

Experiment [1] concerns the target T2, SALL4 ZFC4 R900W (HT-SELEX) (Mus musculus, UniProt Q8BX22 870-940, R900W).
T2 sequence: T1 sequence with R31W
In outline: as §1

In experiment [2] the target is T3, SALL4 ZFC4 G921D (HT-SELEX) (Mus musculus, UniProt Q8BX22 870-940, G921D).
T3 sequence: T1 sequence with G52D
In outline:
as §1

Here are results for 36 sequences from publication PMC9838217, “Structure of SALL4 zinc finger domain reveals link between AT-rich DNA binding and Okihiro syndrome”.

Where a chain is given by its changes, count along the chain named.

Take GCTTAA: the binding signal is 1.02 ± 0.0584 fold-change vs cycle 0 with SALL4 ZFC4 WT (HT-SELEX), 1.15 ± 0.0607 fold-change vs cycle 0 in experiment [1] and 1.12 ± 0.048 fold-change vs cycle 0 in experiment [2].
In the case of GTTATA, the figures for the binding signal (in the experiment with SALL4 ZFC4 WT (HT-SELEX); in experiment [1]; in experiment [2]) were 2.5 ± 0.231 fold-change vs cycle 0, 2.05 ± 0.15 fold-change vs cycle 0 and 1.78 ± 0.179 fold-change vs cycle 0, respectively.
For AACTCA, in that order: 1.37 ± 0.0562 fold-change vs cycle 0, 1.48 ± 0.0196 fold-change vs cycle 0 and 1.4 ± 0.113 fold-change vs cycle 0.
For CTTTTA, in that order: 1.77 ± 0.0546 fold-change vs cycle 0, 1.86 ± 0.125 fold-change vs cycle 0 and 1.63 ± 0.122 fold-change vs cycle 0.
In the same order, the values of CAGATG are 0.794 ± 0.0267 fold-change vs cycle 0, 0.922 ± 0.0206 fold-change vs cycle 0 and 0.959 ± 0.0159 fold-change vs cycle 0.
ACAACA: the binding signal worked out at 1.16 ± 0.0181 fold-change vs cycle 0 with SALL4 ZFC4 WT (HT-SELEX), 1.28 ± 0.0315 fold-change vs cycle 0 in experiment [1] and 1.25 ± 0.0467 fold-change vs cycle 0 in experiment [2].
In the same order, the values of TCGCAA are 0.451 ± 0.0135 fold-change vs cycle 0, 0.483 ± 0.00786 fold-change vs cycle 0 and 0.616 ± 0.0634 fold-change vs cycle 0.
For GAGACC, in that order: 0.414 ± 0.0124 fold-change vs cycle 0, 0.5424 ± 0.00269 fold-change vs cycle 0 and 0.643 ± 0.0507 fold-change vs cycle 0.
Consider CTATGC, for which the binding signal with SALL4 ZFC4 WT (HT-SELEX) is 0.624 ± 0.0148 fold-change vs cycle 0; in experiment [1], 0.702 ± 0.0118 fold-change vs cycle 0; in experiment [2], 0.796 ± 0.0538 fold-change vs cycle 0.
In the same order, the values of CTTGTC are 0.741 ± 0.0177 fold-change vs cycle 0, 0.888 ± 0.0216 fold-change vs cycle 0 and 0.915 ± 0.0332 fold-change vs cycle 0.
In the same order, the values of TCGTCA are 0.675 ± 0.0174 fold-change vs cycle 0, 0.765 ± 0.0313 fold-change vs cycle 0 and 0.852 ± 0.012 fold-change vs cycle 0.
As to CGGATA, the binding signal in the experiment with SALL4 ZFC4 WT (HT-SELEX) was found to be 0.674 ± 0.0155 fold-change vs cycle 0; in experiment [1], 0.747 ± 0.0235 fold-change vs cycle 0; in experiment [2], 0.823 ± 0.043 fold-change vs cycle 0.
In the same order, the values of CAAGGA are 0.866 ± 0.0298 fold-change vs cycle 0, 1.02 ± 0.0119 fold-change vs cycle 0 and 1.01 ± 0.0394 fold-change vs cycle 0.
As to AAGTAT, the figures for the binding signal (with SALL4 ZFC4 WT (HT-SELEX); in experiment [1]; in experiment [2]) were 2.21 ± 0.135 fold-change vs cycle 0, 2.14 ± 0.158 fold-change vs cycle 0 and 1.87 ± 0.204 fold-change vs cycle 0, respectively.
In the same order, the values of GGATAA are 1.38 ± 0.0543 fold-change vs cycle 0, 1.52 ± 0.0741 fold-change vs cycle 0 and 1.34 ± 0.114 fold-change vs cycle 0.
In the same order, the values of CTGAGC are 0.348 ± 0.00959 fold-change vs cycle 0, 0.42 ± 0.0161 fold-change vs cycle 0 and 0.535 ± 0.0354 fold-change vs cycle 0.
In the same order, the values of CAGCAA are 0.551 ± 0.0466 fold-change vs cycle 0, 0.641 ± 0.0279 fold-change vs cycle 0 and 0.737 ± 0.0707 fold-change vs cycle 0.
Regarding AGTATC, the binding signal with SALL4 ZFC4 WT (HT-SELEX) is 1.37 ± 0.0932 fold-change vs cycle 0; in experiment [1], 1.48 ± 0.12 fold-change vs cycle 0; in experiment [2], 1.44 ± 0.125 fold-change vs cycle 0.
In the same order, the values of AGCGTA are 0.55 ± 0.0304 fold-change vs cycle 0, 0.623 ± 0.0245 fold-change vs cycle 0 and 0.723 ± 0.0232 fold-change vs cycle 0.
In the same order, the values of CACCCA are 0.431 ± 0.034 fold-change vs cycle 0, 0.488 ± 0.0313 fold-change vs cycle 0 and 0.59 ± 0.0722 fold-change vs cycle 0.
In the same order, the values of CGTTTA are 1.06 ± 0.0285 fold-change vs cycle 0, 1.15 ± 0.0184 fold-change vs cycle 0 and 1.12 ± 0.0221 fold-change vs cycle 0.
With GATTAC, the binding signal with SALL4 ZFC4 WT (HT-SELEX) stood at 1.43 ± 0.106 fold-change vs cycle 0; in experiment [1] it was 1.54 ± 0.0979 fold-change vs cycle 0; in experiment [2], 1.45 ± 0.0912 fold-change vs cycle 0.
For ACCGGA, in that order: 0.381 ± 0.0137 fold-change vs cycle 0, 0.447 ± 0.0161 fold-change vs cycle 0 and 0.56 ± 0.0517 fold-change vs cycle 0.
In the same order, the values of ATTACA are 2.21 ± 0.144 fold-change vs cycle 0, 2.06 ± 0.11 fold-change vs cycle 0 and 1.82 ± 0.177 fold-change vs cycle 0.
In the same order, the values of ACGATA are 1.28 ± 0.0502 fold-change vs cycle 0, 1.3 ± 0.0452 fold-change vs cycle 0 and 1.26 ± 0.0543 fold-change vs cycle 0.
As for AGTCCC, the results for the binding signal (with SALL4 ZFC4 WT (HT-SELEX); in experiment [1]; in experiment [2]) were 0.468 ± 0.0376 fold-change vs cycle 0, 0.54 ± 0.0297 fold-change vs cycle 0 and 0.65 ± 0.0407 fold-change vs cycle 0, respectively.
In the same order, the values of TGTAAA are 1.93 ± 0.102 fold-change vs cycle 0, 1.92 ± 0.0908 fold-change vs cycle 0 and 1.7 ± 0.134 fold-change vs cycle 0.
In the same order, the values of ATATTA are 4.97 ± 0.422 fold-change vs cycle 0, 2.59 ± 0.139 fold-change vs cycle 0 and 2.22 ± 0.236 fold-change vs cycle 0.
For AGACGA, in that order: 0.675 ± 0.0154 fold-change vs cycle 0, 0.786 ± 0.0316 fold-change vs cycle 0 and 0.86 ± 0.0237 fold-change vs cycle 0.
For the sequence ATCACG, the binding signal with SALL4 ZFC4 WT (HT-SELEX) was found to be 0.751 ± 0.0409 fold-change vs cycle 0; in experiment [1] it was 0.856 ± 0.012 fold-change vs cycle 0; in experiment [2], 0.923 ± 0.0125 fold-change vs cycle 0.
AGTGAT: the binding signal in the experiment with SALL4 ZFC4 WT (HT-SELEX) was determined as 1.45 ± 0.0292 fold-change vs cycle 0; in experiment [1], 1.59 ± 0.0395 fold-change vs cycle 0; in experiment [2] it was 1.53 ± 0.097 fold-change vs cycle 0.
Turning to ACATTG, the values for the binding signal (in the experiment with SALL4 ZFC4 WT (HT-SELEX); in experiment [1]; in experiment [2]) were 1.17 ± 0.0218 fold-change vs cycle 0, 1.29 ± 0.0215 fold-change vs cycle 0 and 1.28 ± 0.0251 fold-change vs cycle 0, respectively.
In the same order, the values of GAAATA are 2.68 ± 0.193 fold-change vs cycle 0, 1.89 ± 0.115 fold-change vs cycle 0 and 1.72 ± 0.124 fold-change vs cycle 0.
In the same order, the values of ACTCAG are 0.865 ± 0.0453 fold-change vs cycle 0, 0.97 ± 0.0144 fold-change vs cycle 0 and 0.994 ± 0.0115 fold-change vs cycle 0.
For GGTGAC, in that order: 0.454 ± 0.0238 fold-change vs cycle 0, 0.526 ± 0.0318 fold-change vs cycle 0 and 0.642 ± 0.0609 fold-change vs cycle 0.
Consider ATCACA, for which the binding signal was found to be 1.39 ± 0.0936 fold-change vs cycle 0 in the experiment with SALL4 ZFC4 WT (HT-SELEX), 1.48 ± 0.0843 fold-change vs cycle 0 in experiment [1] and 1.43 ± 0.11 fold-change vs cycle 0 in experiment [2].
